Hits are enriched below; roughly 4.2% of the tested compounds scored in any of these assays.
RecA splice inh: Mtb RecA intein splicing inhibition | P9WHJ3 | cell-free RecA intein splicing, fluorescence | inhibition, % (no concentration beside the values) | actives 0.75% (n = 290,000); in the data active = inhibition above about 30%
CCHFV vOTU inh: CCHFV vOTU protease inhibition; Pep-AMC fluorescence; inhibition, % at 11.5 µM; actives 0.55% (n = 370,000); AID 651958
GDH-TPI inh: GDH-TPI coupled enzyme inhibition counter-screen; AID 588335; actives 1.2% (n = 360,000); GDH-TPI coupled enzyme counterscreen, NADH absorbance; inhibition, % at 4.8 µM
Mtb FBA inh: inhibits M. tuberculosis FBA enzyme | inhibition, % at 1 µM | purified M. tuberculosis FBA, fluorescence read-out | actives 2.3% (n = 360,000) | P9WQA3 | AID 588726; in the data active = inhibition above about 27%
Target sequence (P9WQA3 whole entry, looked up): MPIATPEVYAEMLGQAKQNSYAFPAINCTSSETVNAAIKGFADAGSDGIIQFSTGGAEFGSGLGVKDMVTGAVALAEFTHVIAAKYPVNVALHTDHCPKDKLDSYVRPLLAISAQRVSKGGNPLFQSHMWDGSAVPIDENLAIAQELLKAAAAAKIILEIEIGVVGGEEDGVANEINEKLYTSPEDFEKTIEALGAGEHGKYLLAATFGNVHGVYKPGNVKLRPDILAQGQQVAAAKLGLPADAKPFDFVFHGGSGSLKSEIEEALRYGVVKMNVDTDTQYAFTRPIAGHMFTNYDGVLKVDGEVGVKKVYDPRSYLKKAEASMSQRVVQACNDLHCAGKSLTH
A number is an active result; – = inactive; · = not tested or not shown; + = active, no number. Cut-off read from the data, not from the text of the source, unless noted: active = inhibition above about 30%; inactive = the rest.

SMILES	RecA splice inh	CCHFV vOTU inh	GDH-TPI inh	Mtb FBA inh
CC[N+](CC)=N/N=C1\C=CC[N+]([O-])=C1	·	–	·	·
COc1ccc(C(=O)NCCCn2ccnc2)cc1[N+](=O)[O-]	–	–	32.3	–
Cc1ccc(S(=O)(=O)NCC(C)n2nc(C)nc2C)cc1 (centres undefined)	·	–	–	–
CCC(=O)Oc1ccc2c(C)cc(=O)oc2c1C(=O)CC	–	–	–	–
CCc1ccc(/C=N\NC(=O)c2ccc(Br)o2)s1	–	–	47	–
Fc1ccc(-c2nc3ccc(Br)cn3c2Cc2ccccc2C(F)(F)F)cc1	·	–	·	–
CCC(C)OC(=O)c1c(N)n(Cc2cccs2)c2nc3ccccc3nc12 (centres undefined)	–	–	–	137.0
CC(Sc1nnc(-c2cccnc2)n1C)C(=O)N1CCOCC1 (centres undefined)	–	–	–	–
O=C(c1ccc([N+](=O)[O-])cc1)N1CCN(c2ncccn2)CC1	–	–	–	–
CCOC1=C2[C@H](c3ccccc3)N(S(=O)(=O)c3ccc(C)cc3)C[C@H]2n2c(=O)n(-c3ccccc3)c(=O)n2C1	·	–	·	–
Cc1cc(C)c2oc(=O)cc(CN3CCOCC3)c2c1	–	–	–	–
C=CCn1c(-c2cccc(OC)c2)n[nH]c1=S	–	–	–	–
Cc1ccc(CN2CCCCC(NC(=O)Nc3ccccc3)C2=O)cc1 (centres undefined)	·	–	·	·
Cc1cccc(NC2CCCCC2NS(=O)(=O)c2ccccc2)c1 (centres undefined)	–	–	–	–
C=C1CCC2C(C)(C)[C@@H](O)CC[C@@]2(C)[C@@H]1COc1ccc2ccc(=O)oc2c1 (some centres undefined)	–	–	–	–
O=c1c2ccccc2[nH]c2ccc(F)cc12	–	–	–	156.3
CCN(CC)CCNC(=O)c1cc2cc3ccc(OC)cc3nc2o1	–	–	–	+
COC(=O)C1CSC(C(=O)OC)N1C(=O)Nc1ccc(Cl)cc1 (centres undefined)	–	–	–	103.3
COC(=O)c1ccccc1NC(=S)NC(NC(=O)c1ccco1)C(Cl)(Cl)Cl (centres undefined)	–	·	–	–
COc1ccc(/C=N\NC(=O)c2c(C)nc3ccc(Br)cn23)cc1	–	–	43	–
Cc1c(NS(=O)(=O)c2cccc(C(=O)Nc3cccc(F)c3)c2)c(=O)n(-c2ccccc2)n1C	·	–	–	–
CCOC(=O)c1sc(NC(=O)c2ccc(=O)[nH]c2)nc1C	·	–	30.8	–
CCOC(=O)C1CCN(c2nc3cc(OC)ccc3cc2C#N)CC1	–	–	–	–
COc1ccc(CCNc2oc(-c3cccc4ccccc34)nc2P(=O)(OC)OC)cc1OC	–	–	–	188
CCOC(=O)c1cccc(NC(=O)CN(C)S(=O)(=O)c2ccc(Cl)s2)c1	·	–	·	·
SMILES	RecA splice inh	CCHFV vOTU inh	GDH-TPI inh	Mtb FBA inh
Cc1ccc(/C=c2\sc3nc(-c4ccco4)nn3c2=O)o1	–	·	39.7	–
c1ccc(Cn2c(SCC3CCCCC3)nnc2-c2cccnc2)cc1	·	–	·	·
COc1ccc2cc3[n+](cc2c1O)CCc1cc2c(cc1-3)OCO2	·	101.3	·	·
Cc1nc(Nc2ccc(C(=O)O)cc2)sc1-c1ccccc1	–	–	37.5	–
Cc1ccc(NS(=O)(=O)c2ccc(/C=C/C(=O)O)cc2)cc1Cl	–	–	–	–
CCCC(=O)NC(c1ccc(OCC)cc1)c1ccc(OC)c(OC)c1 (centres undefined)	–	–	–	156
COc1ccccc1CNC(=O)c1cnc2sccn2c1=O	–	–	36	–
COc1ccc(CCNC(=O)COC(=O)Cn2cnc3ccccc32)cc1OC	–	–	–	–
CC(C)(C)c1ccc(C2C(C#N)=C(N)Oc3n[nH]c(-c4cccnc4)c32)cc1 (centres undefined)	–	–	–	–
Cc1ccccc1-c1c(C)oc2cc(O)ccc2c1=O	–	–	–	+
COC(=O)C[C@H]1c2cc(F)cc(F)c2S(=O)(=O)N1C1CCN(Cc2ccccc2)CC1	–	–	–	–
CCC(NC(=O)c1ccc2c(c1)c(C)c(C)n2Cc1ccc(-c2ccccc2C#N)cc1)c1ccccc1 (centres undefined)	·	–	·	·
CCCCN1Cc2c(nc3cc(-c4ccco4)[nH]n3c2=O)C1=O	·	–	–	143
COC(=O)[C@@]12CCCCC=C1N(CCc1ccc(Cl)cc1)C(=O)[C@H]2CC(=O)NCc1cccc(C(F)(F)F)c1	·	–	·	·
OC1c2cc(Br)ccc2N=C2CCCCCN21 (centres undefined)	·	–	–	–
CCc1ccc(NC(=O)C(=O)c2cn(CC(=O)N3CCCCC3)c3ccccc23)cc1	–	–	37.0	–
CCOC(=O)CSc1n[nH]c(NC(=O)c2cccc(C(F)(F)F)c2)n1	50	–	–	–
COc1ccc(/C=N/NC(=O)c2c(C)nc3ccc(Cl)cn23)cc1OC	–	–	–	–
O=C(Nc1ccc2c(c1)OCO2)c1cc(C2CCCN(C(=O)C3CCCCC3)C2)on1 (centres undefined)	·	–	–	–
CC1CCN(C(=O)CN2C(=O)c3cccc4cccc(c34)C2=O)CC1	–	–	35	–
CCN=c1scc(C)n1/N=C/c1cc(Br)c(O)c(OC)c1	–	–	31.7	–
CN(C(=O)CSc1nc2ccccc2c(=O)n1C)C1CCS(=O)(=O)C1 (centres undefined)	·	–	–	–
O=C(c1ccccc1)[C@@H]1[C@@H](C(=O)c2ccc(F)cc2)[C@@]2(C(=O)Nc3ccccc32)[C@H]2c3ccccc3C=CN12	31	84	–	–
Cc1oc2c(c(C)cc3oc(=O)c(CC(=O)N[C@@H](CCCNC(N)=O)C(=O)O)c(C)c32)c1C	–	–	–	–
CN(c1ccc(C(=O)Nc2ccc(Cl)cn2)cc1)S(=O)(=O)c1ccccc1	–	–	–	–
SMILES	RecA splice inh	CCHFV vOTU inh	GDH-TPI inh	Mtb FBA inh
COCCNC(=S)N(CCCO)Cc1cc2cc3c(cc2[nH]c1=O)OCO3	·	–	–	–
COc1c2ccccc2nc2ccccc12	–	–	–	143
CC(=O)c1c(C)n(-c2ccccc2Br)c2ccc(O)cc12	–	–	–	–
O=C(NCc1cccnc1)c1cnc2sccn2c1=O	–	–	41	–
Cc1ccc(NC2(c3nnnn3-c3c(C)cccc3C)CCCCC2)cc1	–	–	–	–
CCOC(=O)C1CCN(C(=O)c2cccc(NS(=O)(=O)c3ccc(Br)cc3)c2)CC1	·	–	–	–
CCN(C[C@H]1N[C@@](Cc2ccccc2)(C(=O)OC)[C@H]2C(=O)N(Cc3ccccc3)C(=O)[C@@H]12)S(=O)(=O)c1ccc(-c2ccccc2)cc1	·	–	32	–
O=C(Nc1cccc(S(=O)(=O)N2CCCCC2)c1)c1cc(=O)[nH]c2ccccc12	·	–	–	–
COc1ccc2nc3ccccc3[n+]([O-])c2c1	·	–	–	–
CC(C)Oc1cccc(NC(=O)C2(C)CCCN2C(=O)C(C)C)c1 (centres undefined)	·	–	–	–
CN=c1scc(C)n1/N=C/c1cc(Br)c(O)c(Br)c1	–	–	–	–
Cc1ccsc1C(=O)OCC(=O)c1cc(C)n(C)c1C	·	–	–	113.5
COc1cc2c(c3oc(=O)cc(CC(=O)O)c13)CCC(C)(C)O2	–	–	–	199.4
COC(=O)c1cc2c(ccc3ccccc32)oc1=O	–	–	–	+
O=C(NN=Cc1ccccc1C(=O)O)c1cccc(S(=O)(=O)Nc2cccc(C(F)(F)F)c2)c1	·	–	–	–
COc1ccc(-c2ccc(C#N)c(OC)n2)cc1	–	–	–	+
CC(C)Cn1c(-c2ccc(C#N)cc2)nc2c1c(=O)[nH]c(=O)n2CC(C)C	–	–	–	+
COc1ccc2cc3cc(C(=O)NCc4ccc5c(c4)OCO5)oc3nc2c1	–	–	36.8	–

Bioassay records from PubChem BioAssay.
